TROY NFkB inh: inhibitors of TROY-dependent NF-kB signaling | Q293 LMP1-TROYcd NF-kB luciferase reporter, 4 h | inhibition, % at 10 µM | 360,000 compounds, 0.98% hits | AID 1347056;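 active = compounds whose plate-normalised and pattern-corrected inhibition of the luciferase reporter signal at the single screening dose is 50% or more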
Shn3 inh set2: Schnurri-3 reporter inhibition in Clone20 osteoblasts; 360,000 compounds, 0.52% hits; inhibition, % at 12.5 µM; Clone20 osteoblast Shn3 3'UTR firefly luciferase, 24 h;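 active = mean inhibition of at least 75% with every replicate also reaching 75%; inconclusive = mean inhibition at least 75% but some replicate below; inactive = mean inhibition below 75%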;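 note: 0% = median of neutral control wells and 100% = pilot-screen positive control compound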
TWEAK-Fn14 inh: blocks TWEAK-Fn14 interaction in a reporter cell assay. TWEAK-stimulated Fn14 reporter cells, luciferase luminescence, 8 h. inhibition, % at 10 µM. 360,000 compounds, 2% hits. AID 1159606; in the data active = inhibition above about 50%
Peg3 prom inh-1: reduces Peg3 promoter-driven luciferase expression in HeLa. inhibition, % at 20 µM. HeLa PEG-Prom luciferase reporter, luminescence, overnight. 360,000 compounds, 1.7% hits;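 active = inhibition of at least 50% at 20 µM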
TRPM1 prom inh: inhibitors of MITF-driven TRPM1 promoter in melanoma cells | SK-MEL-5 TRPM1 promoter luciferase, 24 h | inhibition, % at 12.5 µM | 330,000 compounds, 0.83% hits | AID 488899;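 active = mean inhibition across replicates of 60% or more, whatever share of single replicates reaches that level; inconclusive = some that reach 60%, reason not given; inactive = mean inhibition across replicates below 60%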
EBV LMP1 NFkB: Epstein-Barr LMP1 NF-kappaB reporter inhibition. inhibition, % at 12.5 µM. 350,000 compounds, 0.69% hits. AID 504558. LMP1-induced NF-kappaB luciferase reporter cells, luminescence; in the data active = inhibition above about 41%; inconclusive = no clear call, values can overlap the other calls;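 note: 0% = neutral control wells and 100% = reference inhibitor control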
Peg3 prom inh-2: Peg3 promoter inhibition confirmation | inhibition, % at 20 µM | 1,300 compounds, 84% hits | HeLa PEG-Prom luciferase reporter, luminescence, overnight | shares compounds with Peg3 prom inh-1;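 active = at 20 µM dose, 40% or more inhibition averaged across four replicates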
Starred values were filed as active, the others as inactive; ? = inconclusive; · = not tested or not shown. The list is not random: actives were taken first. Their share in the collection is about 4.1%.

SMILES	TROY NFkB inh	Shn3 inh set2	TWEAK-Fn14 inh	Peg3 prom inh-1	TRPM1 prom inh	EBV LMP1 NFkB	Peg3 prom inh-2
CCCc1ccc(S(=O)(=O)N/N=C\c2ccc3c(c2)OCO3)cc1	-51	17	-12	-3	2	4	·
Cc1ccc([N+](=O)[O-])cc1NC(=S)NC(=O)C(C)(C)C	-25	0	-11	2	2	-2	·
COc1ccc(CNC(=O)C(C)OC(=O)C23CC4CC(CC(O)(C4)C2)C3)cc1 (configuration not stated)	3	23	-10	-1	0	3	·
CCN(Cc1ccccc1)S(=O)(=O)c1ccc(C(=O)N(CCCN(C)C)c2nc3cc4c(cc3s2)OCCO4)cc1	16	-18	6	53*	45	-34	72*
NC(=O)C1CCN(C2=C(Cl)C(=O)c3ccccc3C2=O)CC1	-7	98*	7	73*	88*	78*	98*
O=C(NCCc1ccc(Cl)cc1Cl)c1cccnc1	11	-10	7	1	1	7	·
O=C(CCN1C(=O)/C(=C/c2cccs2)SC1=S)N1CCCCC1	2	9	39	112*	7	6	92*
C=C1CC(Cn2cc(Br)c(=O)[nH]c2=O)(c2ccc(-c3ccccc3)cc2)OC1=O (configuration not stated)	49	95*	83*	100*	109*	17	98*
COc1ccccc1-c1cc(NC=O)c2ncc(-c3cccc(C(F)(F)F)c3)n2c1	12	41	1	22	·	·	·
CC(C)C(=O)c1cc2c(cc1NC(=O)c1cccs1)OCCO2	16	38	9	14	15	2	·
Cc1ccc(C(=O)Nc2cnc3ccccn3c2=O)cc1	-31	-72	27	-209	-43	12	·
O=c1cc(CCc2ccccc2)oc2cccc(O)c12	-48	-20	22	-64	-9	-4	·
Cc1nc(N2CCOCC2)nc(N2CCCCC2C)c1[N+](=O)[O-] (configuration not stated)	7	12	-6	19	-19	7	·
Cc1ccc(C)c(Cn2nnc3c(=O)[nH]c(C4CCCN(C(=O)c5ccco5)C4)nc32)c1 (configuration not stated)	4	12	11	25	13	-12	·
CC(NNC(=S)N1CCN(c2ccccn2)CC1)c1nccc2ccccc12 (configuration not stated)	-3	93*	10	92*	86*	72*	87*
CC(CCc1ccccc1)NC(=O)COC(=O)c1ccc(S(C)(=O)=O)c([N+](=O)[O-])c1 (configuration not stated)	70*	97*	71*	102*	-9	-1	97*
Cc1sc(NC(=O)Cc2ccc3c(c2)OCO3)nc1-c1ccc2c(c1)CCN2C(=O)c1ccc(F)cc1	-8	57	1	-2	13	24	·
CC(=O)NC1CCC(OC(=O)Nc2ccccc2)CC1 (configuration not stated)	-37	-33	-12	-94	-40	-3	·
COc1ccc(N(CCCN2C(=O)c3cccc4cccc(c34)C2=O)C(=O)c2cccs2)cc1	0	-2	7	52*	15	4	42*
CCOC(=O)N1CCN(S(=O)(=O)c2ccc(C(=O)NNc3nc4c(C)cc(C)cc4s3)cc2)CC1	-1	9	-7	56*	·	·	92*
O=C(COC(=O)COc1ccc(Cl)cc1Br)NC1CC1	11	-20	22	-1	-1	0	·
CC(C)(C)OC(=O)[C@H](CCCCN)NC(=O)c1nc[nH]c1C(=O)N[C@@H](CCCCN)C(=O)OC(C)(C)C	0	1	-3	5	3	-6	·
COc1ccc(C(C(=O)NCC2CCCO2)N(Cc2cccs2)C(=O)c2snc(C(N)=O)c2N)cc1 (configuration not stated)	10	-6	28	51*	10	-3	50*
CC1CCc2cc(F)ccc2N1C(=O)CSc1nnc2c(n1)[nH]c1ccc(F)cc12 (configuration not stated)	28	11	24	100*	18	-23	23
O=C(NC1=C(NC2CCS(=O)(=O)C2)C(=O)c2ccccc2C1=O)c1ccccc1 (configuration not stated)	56*	61	92*	68*	0	-20	49*
SMILES	TROY NFkB inh	Shn3 inh set2	TWEAK-Fn14 inh	Peg3 prom inh-1	TRPM1 prom inh	EBV LMP1 NFkB	Peg3 prom inh-2
COc1cc(NS(C)(=O)=O)ccc1Nc1c2ccccc2nc2ccccc12	-86	92*	-213	102*	79*	57*	93*
Cn1cc(-c2coc3c(C(=O)Nc4ccccc4)cccc23)cn1	-86	-9	0	-155	·	·	·
CSc1nnc(NC(=O)c2ccc3c(c2)OCO3)s1	71*	54	92*	52*	41	68*	15
COc1ccc(-c2cc(-c3nnc(COC(=O)c4ccc(O)cc4)o3)c3ccccc3n2)cc1OC	0	-5	31	52*	-3	19	34
COc1cc(CNCc2cc(OC)ccc2OC)cc(OC)c1	-8	19	-5	14	-3	9	·
Cc1cccc(NC(=O)c2nc[nH]c2C(=O)NCCCCNC(=O)c2[nH]cnc2C(=O)Nc2cccc(C)c2)c1	5	4	34	78*	-1	-2	37
COc1ccc(C23CC4CC(CC(C4)C2)C3)cc1C(=O)NCCN(C)C	-26	-36	1	51*	53	0	75*
CC(=O)Nc1ccccc1-c1ccccc1[N+](=O)[O-]	9	-2	0	8	-7	-6	·
NC(=O)NC(=O)COC(=O)[C@H](Cc1ccccc1)NC(=O)c1cccs1	18	-7	0	8	-4	-5	·
CCOC(=O)C(O)(CCC(O)(C(=O)OCC)C(=O)OCC)C(=O)OCC	-6	-12	0	6	4	-5	·
C=C1C(C(=O)Nc2ccc(F)cc2)C1C(=O)Nc1ccc(F)cc1 (configuration not stated)	-5	-9	20	4	18	7	·
C(=Cc1cnc2ccccc2n1)c1ccc2c(c1)OCO2	81*	86*	98*	69*	·	80*	85*
CCOC(=O)c1cnc2cc(-c3ccc(Br)cc3)nn2c1C	-40	7	-30	-146	-53	-24	·
COCCn1c(C)cc(C(=O)COC(=O)c2ccccc2Br)c1C	92*	67	105*	78*	81*	54*	69*
CN=c1scc(-c2ccccc2F)n1/N=C/c1ccc[nH]1	83*	73	105*	91*	90*	82*	92*
Cc1noc(/C=C/c2ccccc2F)c1S(=O)(=O)N1CCC(C(=O)N2CCN(C)CC2)CC1	-14	-8	-19	4	-12	-6	·
